Where “and” joins values, the source holds several entries; their conditions need not be identical. Equal entries are not always repeated. Values without a mark were called inactive. Results filed as inconclusive are left out. A call without a number means that no potency is given here. Calls of active or inactive are those of the source. Unless noted, calls follow the shape of the dose curve; as a rule, active = well fitted curve in the direction sought with a large enough effect in the repeat runs; inconclusive = weak or mixed curves; inactive = no such curve, though single readings can be large; an effect the other way counts as inactive or inconclusive.
Experiments:
[1] = qHTS assay to identify small molecule agonists of H2AX (AID 1224845; active = well fitted activation curve with a large enough effect in the signal ratio in the repeat runs, not every such curve was filed as active; the % refers to the signal ratio)
How it was run: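 Wild-type CHO-K1 cells plated overnight, then exposed 3 hr at 37C to compounds at 15 concentrations (0.76% DMSO). Lysed, then HTRF anti-pH2AX(S139)-cryptate/anti-H2AX-d2 detection after 24 hr at room temperature; emissions 665 and 620 nm.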

[2] = qHTS assay to identify small molecule agonists of H2AX - cell viability counter screen (AID 1224847; calls by dose curve; also: nearly all actives have a fitted effect of over 30% in size; also: potency is read from the fitted curve at half-maximal effect)
How it was run: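 CHO-K1 wt, 1000 cells/well, o/n 37C; cpds 15 conc, 3 h 37C, 0.76% DMSO; CellTiter-Glo, 30 min RT, luminescence.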

[3] = qHTS RealTime-Glo MT Cell Viability Assay in HepG2 cells - 24 hour (AID 1224867); also: nearly all actives have a fitted effect of over 50% in size
How it was run: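 HepG2 suspension premixed with RealTime-Glo reagents is plated at 600 cells per well and left 5 h at 37 C/5% CO2. Compounds in DMSO then go in, and bioluminescence reflecting viable cell number is recorded over 40 h.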

[4] = qHTS RealTime-Glo MT Cell Viability Assay in HEK293 cells - 32 hour (AID 1224868); also: nearly all actives have a fitted effect of over 50% in size; also: potency is read from the fitted curve at half-maximal effect
How it was run: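 Reads taken at 0, 8, 16, 24, 32 and 40 h from the same wells. HEK293 cells (600/well) carried RealTime-Glo reagents from seeding, with compound added after a 5 h settle at 37 C.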

[5] = A CellTox Green Cytotoxicity Assay to monitor cytotoxicity in HEK293 cells - 0 hour (AID 1224869); also: nearly all actives have a fitted effect of over 50% in size
How it was run: (§1)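 Real-time, in one plate: 600 HEK293 cells/well with dead-cell DNA dye, pinned compound after 5 h, 37 C incubation over 40 h; viable cells give no appreciable fluorescence.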

[6] = qHTS RealTime-Glo MT Cell Viability Assay in HepG2 cells - 40 hour (AID 1224870); also: nearly all actives have a fitted effect of over 50% in size; also: potency is read from the fitted curve at half-maximal effect
How it was run: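 HepG2 cells mixed with RealTime-Glo MT reagents (NanoLuc plus cell-permeant prosubstrate) were seeded at 600 cells/well, incubated 5 h at 37 C/5% CO2, then pinned with compounds in DMSO; nonlytic luminescence tracked viability during 40 h treatment.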

[7] = A CellTox Green Cytotoxicity Assay to monitor cytotoxicity in HEK293 cells - 40 hour (AID 1224871); also: nearly all actives have a fitted effect of over 45% in size; also: potency is read from the fitted curve at half-maximal effect
How it was run: as §1

[8] = qHTS assay to identify small molecule agonists of the hypoxia (HIF-1) signaling pathway (AID 1224846; active = well fitted activation curve with a large enough effect in the signal ratio in the repeat runs, not every such curve was filed as active; the % refers to the signal ratio)
How it was run: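 ME-180 HRE-bla reporter cells; compounds in DMSO, 17 h at 37C; read-out beta-lactamase via CCF4-AM FRET.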

[9] = qHTS assay to identify small molecule agonists of the estrogen related receptor (ERR) signaling pathway from Tox21 library (AID 1224849; calls by dose curve; also: nearly all actives have a fitted effect of over 15% in size); settings: ERR reporter cell line, ONE-Glo luciferase, 18 h; at 92.4 µM (top of the series) unless noted
How it was run: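 Luciferase activity in ERR pathway reporter cells served as the agonist readout; exposure lasted 18 h at 37 C, with ONE-Glo detection after 30 min at room temperature.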

[10] = qHTS assay to identify small molecule antagonists of the estrogen related receptor (ERR) signaling pathway from Tox21 library (AID 1224848); also: nearly all actives have a fitted effect of over 50% in size; also: potency is read from the fitted curve at half-maximal effect
How it was run: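 Tox21 10K compounds in DMSO tested for ERR pathway antagonism in NTP's ERR cell line; 18 h, 37 C exposure; ONE-Glo luminescence.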

SMILES | Potency [1] | Potency [2] | Potency [3] | Potency [4] | Potency [5] | Potency [6] | Potency [7] | outcome [8] | activity change, positive = activation [9] | Potency [10]
CC(C)=CCCC(C)CC=O (stereo not drawn) | inactive | inactive | inactive | inactive | inactive | inactive | inactive |  |  | 
Cc1ccc2c(ccc3ccccc32)c1 | inactive |  | inactive |  | inactive | inactive | inactive | inactive |  | 
CN1CCC(=C2c3ccccc3C=Cc3ccccc32)CC1 | inactive | inactive |  |  | inactive | inactive |  |  | 5.98% [at 42.5 µM] | 
CN1CCC[C@@H]1c1cccnc1 | inactive | inactive | inactive | inactive | inactive |  | inactive |  |  | 
C[C@H](CCC(=O)O)[C@H]1CC[C@H]2[C@@H]3[C@H](O)C[C@@H]4C[C@H](O)CC[C@]4(C)[C@H]3CC[C@]12C | inactive | inactive | inactive |  | inactive | inactive |  |  |  | inactive
CCCCCOC(=O)c1ccc(O)cc1 | inactive | 114 µM (active) | inactive | 44.2 µM (active) | inactive | inactive | 49.6 µM (active) |  | 37.7% (active) | inactive
N=C(N=C(N)N)N1CCOCC1 | inactive | inactive | inactive | inactive | inactive | inactive | inactive |  | 10.8% [at 42.5 µM] | 
NCCCOCCOCCOCCCN | inactive | inactive | inactive | inactive | inactive | inactive | inactive |  |  | 
CC(Cc1cccc(C(F)(F)F)c1)NCCOC(=O)c1ccccc1 (stereo not drawn) | inactive |  | inactive |  | inactive | inactive | 21.3 µM (active) | inactive |  | 
CC(=O)c1c(C)c([N+](=O)[O-])c(C(C)(C)C)c([N+](=O)[O-])c1C | inactive |  | inactive | inactive | inactive | inactive | inactive | inactive |  | 
O=C(Nc1ccccc1)OCC(CN1CCCCC1)OC(=O)Nc1ccccc1 (stereo not drawn) | inactive | inactive | inactive | 21.3 µM (active) | inactive | inactive | inactive |  |  | 
CCC(C)N(C)C(=O)c1cc2ccccc2c(-c2ccccc2Cl)n1 (stereo not drawn) | inactive | inactive | inactive |  | inactive | inactive | inactive |  |  | 
CN(C(=O)CCCOc1ccc2[nH]c(=O)ccc2c1)C1CCCCC1 | inactive | inactive | inactive |  | inactive | inactive | inactive |  | -12.9% [at 42.5 µM] | 
OC(CCN1CCCCC1)(c1ccccc1)C1CCCCC1 (stereo not drawn) | inactive |  | inactive |  | inactive | inactive | inactive |  | 2.3% [at 42.5 µM] | inactive
CN(C)CC/C=C1\c2ccccc2COc2ccccc21 | inactive | inactive | inactive | inactive | inactive | inactive | inactive |  |  | 
CCCCCCCC/C=C\CCCCCCCC(N)=O | inactive |  | inactive |  | inactive | inactive |  |  | -4.69% | inactive
CNCC[C@@H](Oc1ccccc1C)c1ccccc1 | inactive | inactive | inactive | inactive | inactive |  | inactive |  | -15.2% [at 42.5 µM] | 
CCCCc1cc2ccccc2c(OCCN(C)C)n1 | inactive |  | inactive |  | inactive | inactive | 21.3 µM (active) | inactive |  | 
O=C(c1ccccc1)c1ccc2n1CCC2C(=O)O (stereo not drawn) | inactive | inactive | inactive | inactive | inactive |  | inactive |  |  | 
CC1CCc2cc(F)cc3c(=O)c(C(=O)O)cn1c23 (stereo not drawn) | inactive | inactive | inactive | inactive | inactive | inactive | inactive |  |  | 
Cn1c(=O)c2c(ncn2CC(O)CO)n(C)c1=O (stereo not drawn) | inactive | inactive | inactive | inactive | inactive |  | inactive |  | 6.5% [at 42.5 µM] | 
CCCCCc1ccc(N)cc1 | inactive |  | inactive | inactive | inactive | inactive | 49 µM (active) | inactive |  | 
N#CCCNCCC#N | inactive | inactive | inactive | inactive | inactive | inactive | inactive |  |  | 
CC(C(=O)O)c1ccc(C(=O)c2ccccc2)s1 (stereo not drawn) |  | inactive | inactive | inactive | inactive | inactive | inactive |  |  | 
Nc1nc(N)c2nc(CNc3ccc(C(=O)N[C@@H](CCC(=O)O)C(=O)O)cc3)cnc2n1 |  | inactive | inactive |  | inactive |  | inactive |  | -62.3% | 
CCN(CC)CCOc1ccc2c(c1)C(=O)c1cc(OCCN(CC)CC)ccc1-2 |  |  |  | 13.4 µM (active) | inactive |  |  | inactive | -38.3% [at 42.5 µM] | 
CC(C)NCC(O)COc1ccc(CC(N)=O)cc1 (stereo not drawn) |  | inactive | inactive | inactive | inactive | inactive | inactive |  |  | 

SMILES | Potency [1] | Potency [2] | Potency [3] | Potency [4] | Potency [5] | Potency [6] | Potency [7] | outcome [8] | activity change, positive = activation [9] | Potency [10]
Cc1cc(C)c(S(=O)(=O)O)cc1N=Nc1cc(S(=O)(=O)O)c2ccccc2c1O |  |  | inactive |  | inactive | inactive | inactive | inactive |  | 
O=C1Nc2cc(Cl)ccc2Oc2ccccc21 |  | inactive | inactive | inactive | inactive | inactive | inactive | inactive |  | 
O=C(c1ccc(O)cc1)c1ccc(O)cc1 |  | inactive | inactive | inactive | inactive | inactive | inactive | inactive | 37.5% (active) | 
CC[C@]12CCCN3CCc4c(n(c5ccccc45)C(=O)C1)[C@@H]32 |  | inactive | inactive | 4.77 µM (active) | inactive | inactive | inactive |  | -17.2% [at 42.5 µM] | 
C=CC(C)(CCC=C(C)C)OC(=O)c1ccccc1 (stereo not drawn) |  |  | inactive | inactive | inactive |  |  | inactive |  | 
O=C(CC(=O)c1ccccc1)c1ccccc1 |  | inactive | inactive | inactive | inactive | inactive | inactive | inactive | 58.5% (active) | 
CC(C)c1ccccc1C(C)C |  | inactive | inactive | inactive | inactive | inactive | inactive | inactive |  | 
O=C(O)Cc1cc(I)c(Oc2ccc(O)c(I)c2)c(I)c1 |  | inactive | inactive | inactive | inactive | inactive | inactive |  | -36.3% | 
CCCCOc1ccc(CC(=O)NO)cc1 |  | inactive | inactive |  | inactive | inactive | inactive | inactive |  | 
Oc1ccc2c(c1)OCO2 |  | inactive | inactive | inactive | inactive | inactive | inactive | inactive |  | 
CC(=O)N(O)CCCCCNC(=O)CCC(=O)N(O)CCCCCNC(=O)CCC(=O)N(O)CCCCCN |  | inactive | inactive |  | inactive | inactive | inactive | inactive | -34.7% [at 42.5 µM] | 26.6 µM (active)
O=[N+]([O-])c1cc[n+]([O-])cc1 |  | inactive |  | inactive | inactive |  | inactive | inactive |  | 
O=C(/C=C/c1ccc(O)c(O)c1)O[C@@H]1C[C@](O)(C(=O)O)C[C@@H](O)[C@H]1O |  | inactive | inactive | inactive | inactive |  | inactive |  |  | 
Nc1ccc(C(=O)Nc2ccccc2N)cc1 |  | inactive | inactive |  | inactive | 13.4 µM (active) | inactive | inactive | 21.9% [at 42.5 µM] (active) | inactive
CCCOc1ccc2nc(NC(=O)OC)[nH]c2c1 |  | inactive | inactive |  | inactive | inactive | inactive | inactive |  | 
CCOC(=O)C1=NN(c2ccccc2)C(=O)C1 |  | inactive | inactive | inactive | inactive |  | inactive | inactive |  | 
CC/C(=C\C(=N/O)C(N)=O)C(C)[N+](=O)[O-] (stereo not drawn) |  | inactive | inactive | inactive | inactive | inactive |  | inactive | 4.01% | 
O=C(O)Cc1sc(-c2ccccc2)nc1-c1ccc(Cl)cc1 |  | inactive | inactive | inactive | inactive | inactive | inactive | inactive | -15.3% [at 42.5 µM] | 
CN1CCN(C2=Nc3cc(Cl)ccc3Nc3ccccc32)CC1 |  | inactive |  |  | inactive |  | inactive |  |  | 
Cn1sccc1=O |  | inactive | inactive |  | inactive | inactive | inactive |  | -14.6% and -29.4% | 
C=Cc1c(C)c2cc3[nH]c(cc4nc(cc5nc(cc1[nH]2)C(C)=C5CCC(=O)O)C(CCC(=O)O)=C4C)c(C)c3C=C |  | inactive | inactive | inactive | inactive | inactive | inactive |  | -18% [at 42.5 µM] | 
CCCCCCCCCCCCCCCBr |  | inactive | inactive | inactive | inactive | inactive | inactive | inactive |  | 
CN(c1nccc(=O)[nH]1)C1CCN(c2nc3ccccc3n2Cc2ccc(F)cc2)CC1 |  | inactive | inactive |  | inactive | inactive | inactive | inactive |  | 
COc1cc(C(C)(C)C)c(O)c(C(C)(C)C)c1 |  |  | inactive | inactive | inactive | inactive | 43.6 µM (active) | inactive | -4.21% | 
Cc1cc(O)ccc1N |  |  | inactive | 49.2 µM (active) | inactive | inactive | 34.9 µM (active) | inactive | -16.6% | 
Cn1c(N)nc2nc[nH]c2c1=O |  | inactive | inactive |  | inactive | inactive | inactive | inactive |  | 

— PubChem BioAssay (Tox21)
